The target in one assay is Albumin (Bos taurus) (UniProt P02769). The experiment in a line: compounds binding labelled BSA control protein – biochemical, small-molecule microarray, Alexa647 label, 635/667 nm fluorescence, artefact control for SMM control protein annotation, profiling panel (AID 1118).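 Note: score merges 667 nm emission intensity and signal-to-noise per printed compound spot.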 Conditions: BSA-A647 binding, fluorescence 635 nm, higher = more signal.
Assay [1] in a line: probe aXIP binding to arrayed compounds – biochemical, NeuroSMM set, 635/667 nm fluorescence, primary screen (AID 1119).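 Note: probe is the protein aXip251-270 applied at 1 µg/mL to compound-printed slides; binding of probe to printed compounds measured as 667 nm fluorescence plus signal to noise.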 Particulars: small-molecule microarray, higher = more signal, called active from +8 up or from −8 down.
The nature of assay [2]: probe aNOTCH3 binding on compound microarray – biochemical, small-molecule microarray, 635/667 nm fluorescence, primary screen (AID 1120).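 Note: probe is a biotin-tagged antibody raised against NOTCH3 rather than NOTCH3 protein; score merges spot fluorescence near 667 nm with spot signal to noise.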 Particulars: higher = more signal.
Assay [3] can be described thus: probe aNOTCH2 binding on compound microarray – biochemical, small-molecule microarray, 635/667 nm fluorescence, primary screen (AID 1121).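 Note: score merges feature fluorescence read at 667 nm with its signal to noise.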 Conditions: higher = more signal.
The target of assay [4] is Carbonic anhydrase 2 (Homo sapiens) (UniProt P00918). The experiment in a line: compounds binding carbonic anhydrase 2 – biochemical, small-molecule microarray, Alexa647-labelled CAII, profiling panel (AID 1122). Particulars: CAII-A647 binding fluorescence, higher = more signal.
Assay [5] in a line: COS7 lysate on small-molecule microarray, probe aHis, 635 nm (AID 1123).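 Note: z-score combines 667nm fluorescence intensity with signal-to-noise per printed compound spot.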 Conditions: COS7 cell lysate, fluorescence, higher = more signal.
Assay [6] in a line: probe aLAP1 signal on lysate-treated microarray – cell lysate, small-molecule microarray, COS7 lysate, primary screen (AID 1124).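 Note: lysate comes from COS7 cells expressing LAP1 and is applied at 0.3 µg/mL; score merges spot fluorescence near 667 nm with signal-to-noise over triplicate slides.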 Particulars: probe aLAP1, fluorescence, higher = more signal.
The next assay has as its system Sam68 (KHDRBS1). The experiment in a line: compounds binding KHDRBS1 protein – biochemical, small-molecule microarray, 635 nm fluorescence, primary screen (AID 1125).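 Note: score merges 667 nm channel intensity with signal to noise over triplicate slides.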 Particulars: higher = more signal.
Assay [7] relates to Chordin-like protein 2 (CHRDL2). The experiment in a line: compounds binding chordin-like 2 – biochemical, small-molecule microarray, 635 nm fluorescence, primary screen (AID 1126).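 Note: printed compound slides probed with Chrdl2 protein at 4 µg/mL for 1 h at 4 C; score merges 667 nm emission intensity with signal to noise over three replicate slides.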 Conditions: fluorescence 635 nm, higher = more signal.
The target of assay [8] is Concanavalin-A (Canavalia ensiformis) (UniProt P02866). Description: compounds binding concanavalin A lectin – biochemical, small-molecule microarray, Alexa647 label, 635 nm, artefact control for SMM control protein annotation, primary screen (AID 1127).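 Note: z combines 667 nm emission intensity with signal-to-noise across three replicate slides.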 Conditions: ConA-A647 binding fluorescence, higher = more signal.
A short description of assay [9]: compounds binding Alexa647 anti-His antibody – biochemical, small-molecule microarray, 635 nm fluorescence, artefact control for SMM control protein annotation, primary screen (AID 1128).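 Note: score merges feature fluorescence with signal-to-noise for each printed compound spot.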 Conditions: higher = more signal.
Assay [10] has as its system Human papillomavirus type 1a E7 protein (residues 1-88). Description: HPV1a E7 small-molecule binders, primary screen, biochemical, small-molecule microarray, residues 1-88, 635 nm (AID 1129). Particulars: small-molecule microarray binding, fluorescence 635 nm; higher = more signal.
Assay [11] addresses Focal adhesion kinase 1 (Homo sapiens) (UniProt Q05397). The experiment in a line: PTK2 protein binding on printed compound slides – biochemical, small-molecule microarray, 635/667 nm fluorescence, BSA, DTT, primary screen (AID 1130).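 Note: composite of spot emission at 667 nm and signal to noise over triplicate slides.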 Conditions: 635 nm fluorescence, higher = more signal.
The subject of assay [12] is Fibrinogen (Alexa647-labelled). The experiment in a line: Alexa647-fibrinogen binding to printed small molecules – biochemical, small-molecule microarray, 635/667 nm fluorescence, artefact control for SMM control-protein annotation, profiling panel (AID 1131).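 Note: z-score merges 667 nm fluorescence with per-spot signal-to-noise over triplicate slides.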 Conditions: fibrinogen-A647 binding fluorescence, higher = more signal.
Assay [13] concerns the target Follistatin (Homo sapiens) (UniProt P19883). The experiment in a line: FST protein binding to printed compounds – biochemical, small-molecule microarray, 635/667 nm fluorescence, primary screen (AID 1132). Particulars: 635 nm fluorescence, higher = more signal.
The target in assay [14] is Fibroblast growth factor 2 (Homo sapiens) (UniProt P09038). Description: basic fibroblast growth factor binding to printed compounds – biochemical, small-molecule microarray, 635/667 nm fluorescence, primary screen (AID 1133). Conditions: FGF2, fluorescence 635/667, higher = more signal.
The nature of assay [15]: JC-1 mitochondrial potential readout, lung cancer cells – cell-based, A549, JC-1 fluorescence, basal, 24 h, 100 nL, profiling panel (AID 1138).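 Note: A549 lung adenocarcinoma cells under basal conditions with no added stimulus; test concentration not given here.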 Conditions: higher = more signal.
The subject of the next assay is Lefty1. Description: Lefty1 protein binding to printed compounds – biochemical, small-molecule microarray, 635/667 nm fluorescence, primary screen (AID 1139). Conditions: fluorescence 635/667, higher = more signal.
The test system of assay [16] is wheat germ agglutinin (Triticum aestivum), Alexa647-labelled. Description: Alexa647-WGA lectin binding to printed small molecules – biochemical, small-molecule microarray, 635/667 nm fluorescence, artefact control for SMM control-protein annotation, profiling panel (AID 1140).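 Note: score merges 667 nm feature emission with signal to noise over triplicate slides.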 Conditions: WGA-A647 binding, 635 nm fluorescence, higher = more signal.
Assay [17] deals with Luciferin 4-monooxygenase (Photinus pyralis) (UniProt P08659). Description: inhibition of purified Photinus pyralis luciferase – biochemical, luminescence, purified enzyme, 2006 set, primary screen (AID 1141).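 Note: cell-free assay with purified firefly luciferase at 100 ng per well in PBS; test concentration not given here.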 Particulars: purified firefly luciferase, SteadyGlo luminescence, 30 min; higher = more signal, called active from +8 up or from −8 down.

Calls of active or inactive are those of the source.

Concanavalin-A (Canavalia ensiformis), sequence (P02866 whole entry, looked up): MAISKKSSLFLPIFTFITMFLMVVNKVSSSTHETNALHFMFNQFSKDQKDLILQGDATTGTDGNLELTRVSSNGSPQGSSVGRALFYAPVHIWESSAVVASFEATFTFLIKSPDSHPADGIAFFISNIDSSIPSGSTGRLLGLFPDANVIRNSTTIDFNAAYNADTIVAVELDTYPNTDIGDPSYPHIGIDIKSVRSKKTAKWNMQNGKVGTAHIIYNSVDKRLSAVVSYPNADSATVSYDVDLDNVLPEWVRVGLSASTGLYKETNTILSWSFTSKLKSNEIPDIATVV
Follistatin (Homo sapiens), sequence (P19883 whole entry, looked up): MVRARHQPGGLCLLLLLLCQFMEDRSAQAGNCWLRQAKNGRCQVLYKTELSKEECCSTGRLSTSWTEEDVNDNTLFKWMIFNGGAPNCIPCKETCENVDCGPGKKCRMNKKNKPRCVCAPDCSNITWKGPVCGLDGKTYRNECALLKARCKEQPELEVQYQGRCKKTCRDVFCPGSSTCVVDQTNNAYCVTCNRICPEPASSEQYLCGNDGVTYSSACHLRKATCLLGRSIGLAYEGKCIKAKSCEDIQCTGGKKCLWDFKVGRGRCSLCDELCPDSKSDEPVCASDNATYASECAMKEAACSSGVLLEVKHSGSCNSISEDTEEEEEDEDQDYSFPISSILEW
Fibroblast growth factor 2 (Homo sapiens), sequence (P09038 whole entry, looked up): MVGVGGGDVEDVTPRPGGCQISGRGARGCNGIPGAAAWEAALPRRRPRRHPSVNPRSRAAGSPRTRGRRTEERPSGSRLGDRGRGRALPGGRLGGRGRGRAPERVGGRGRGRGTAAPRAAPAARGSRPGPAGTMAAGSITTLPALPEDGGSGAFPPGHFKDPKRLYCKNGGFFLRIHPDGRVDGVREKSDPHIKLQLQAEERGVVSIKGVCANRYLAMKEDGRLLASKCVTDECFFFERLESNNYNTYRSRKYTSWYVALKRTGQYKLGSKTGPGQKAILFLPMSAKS
Focal adhesion kinase 1 (Homo sapiens), sequence (Q05397 whole entry, looked up): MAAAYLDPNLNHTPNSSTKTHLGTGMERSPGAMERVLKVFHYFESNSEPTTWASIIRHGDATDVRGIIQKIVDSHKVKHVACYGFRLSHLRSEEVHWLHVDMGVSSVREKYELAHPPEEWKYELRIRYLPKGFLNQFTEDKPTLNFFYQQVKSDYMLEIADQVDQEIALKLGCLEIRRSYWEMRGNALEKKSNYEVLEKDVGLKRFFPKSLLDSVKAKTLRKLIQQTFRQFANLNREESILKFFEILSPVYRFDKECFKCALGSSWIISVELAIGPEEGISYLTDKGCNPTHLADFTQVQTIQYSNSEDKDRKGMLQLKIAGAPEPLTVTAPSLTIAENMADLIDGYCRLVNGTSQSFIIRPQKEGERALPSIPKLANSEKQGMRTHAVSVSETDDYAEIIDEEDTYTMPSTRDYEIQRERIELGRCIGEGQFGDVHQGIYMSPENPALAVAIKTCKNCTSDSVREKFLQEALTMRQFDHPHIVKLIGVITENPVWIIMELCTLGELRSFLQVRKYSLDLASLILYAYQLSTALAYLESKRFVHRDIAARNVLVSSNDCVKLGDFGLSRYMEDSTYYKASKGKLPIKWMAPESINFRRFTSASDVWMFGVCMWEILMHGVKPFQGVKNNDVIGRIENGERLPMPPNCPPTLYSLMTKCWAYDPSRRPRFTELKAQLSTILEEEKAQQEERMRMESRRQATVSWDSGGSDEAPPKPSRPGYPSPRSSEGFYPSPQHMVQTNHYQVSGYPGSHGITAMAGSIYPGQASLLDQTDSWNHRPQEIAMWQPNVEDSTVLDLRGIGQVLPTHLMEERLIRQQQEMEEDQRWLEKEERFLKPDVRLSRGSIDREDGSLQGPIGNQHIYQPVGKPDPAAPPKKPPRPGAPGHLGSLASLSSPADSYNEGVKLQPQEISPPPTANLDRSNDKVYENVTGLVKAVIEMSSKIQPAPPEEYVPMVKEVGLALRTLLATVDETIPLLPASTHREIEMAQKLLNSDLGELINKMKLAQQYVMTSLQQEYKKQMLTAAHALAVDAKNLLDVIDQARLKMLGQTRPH
Albumin (Bos taurus), sequence (P02769 whole entry, looked up): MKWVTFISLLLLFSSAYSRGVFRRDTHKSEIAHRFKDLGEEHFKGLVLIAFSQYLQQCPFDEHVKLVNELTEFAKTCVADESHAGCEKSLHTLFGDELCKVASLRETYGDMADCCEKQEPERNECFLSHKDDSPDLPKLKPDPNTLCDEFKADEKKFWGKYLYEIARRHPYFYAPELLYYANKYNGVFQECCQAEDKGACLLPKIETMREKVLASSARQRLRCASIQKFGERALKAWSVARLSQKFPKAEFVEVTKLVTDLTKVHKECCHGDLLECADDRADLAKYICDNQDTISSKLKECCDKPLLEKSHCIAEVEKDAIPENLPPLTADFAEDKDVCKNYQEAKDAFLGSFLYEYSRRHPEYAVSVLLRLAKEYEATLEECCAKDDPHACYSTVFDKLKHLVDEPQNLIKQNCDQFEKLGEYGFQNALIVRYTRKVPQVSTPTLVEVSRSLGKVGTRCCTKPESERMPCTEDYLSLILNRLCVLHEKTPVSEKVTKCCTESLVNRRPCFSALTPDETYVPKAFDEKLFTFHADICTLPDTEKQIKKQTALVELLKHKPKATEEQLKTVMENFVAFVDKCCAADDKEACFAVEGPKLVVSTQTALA
Luciferin 4-monooxygenase (Photinus pyralis), sequence (P08659 whole entry, looked up): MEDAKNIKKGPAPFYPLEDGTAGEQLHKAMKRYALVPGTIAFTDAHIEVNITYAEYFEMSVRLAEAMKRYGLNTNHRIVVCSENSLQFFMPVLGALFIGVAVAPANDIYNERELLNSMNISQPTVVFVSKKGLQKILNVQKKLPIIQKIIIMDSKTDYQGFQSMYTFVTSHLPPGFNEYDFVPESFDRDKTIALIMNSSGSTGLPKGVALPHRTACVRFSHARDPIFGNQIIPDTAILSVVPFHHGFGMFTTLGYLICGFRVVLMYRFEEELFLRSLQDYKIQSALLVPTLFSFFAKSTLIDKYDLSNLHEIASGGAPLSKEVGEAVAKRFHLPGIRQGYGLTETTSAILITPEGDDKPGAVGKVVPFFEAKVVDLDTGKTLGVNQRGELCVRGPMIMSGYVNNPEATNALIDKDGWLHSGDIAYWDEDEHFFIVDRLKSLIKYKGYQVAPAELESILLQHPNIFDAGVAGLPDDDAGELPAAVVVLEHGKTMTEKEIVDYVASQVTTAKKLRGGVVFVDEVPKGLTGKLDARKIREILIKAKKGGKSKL

Regarding `CCCNC(=O)[C@@]1(C)c2ccccc2C(=O)N(Cc2cc(F)cc(C(F)(F)F)c2)[C@H]1c1ccc(CO)cc1`, the composite z-score with Albumin (Bos taurus) is 0.695; in assay [2], -0.201; in assay [3], -0.0569; in [4], 0.587; in [5], 2.24; in assay [6], -0.337. Also, the composite z-score in the assay on Sam68 (KHDRBS1) was -0.0127; in [7], -1.76; in assay [8], -0.365; in assay [9], 0.858; in assay [10], -0.331; in assay [11], -0.527. Further, the composite z-score is -1.73 in assay [12]; -0.839 in assay [13]; -0.812 in assay [14]; -0.662 in the assay on Lefty1; 0.932 in [16]. For the same molecule, in [1], the composite Z-score was 0.373 (inactive). For the same molecule, the z-score is -0.394 in [15] and 0.942 (inactive) in assay [17].

As to `C=CCOC(=O)[C@@H]1[C@H]2C(=O)O[C@H](c3ccccc3)[C@H](c3ccccc3)N2[C@H](c2ccc(OCCOC(=O)[C@H]3C[C@H]4C(=O)N[C@@H](CCCC[N+](C)(C)C)C(=O)N4[C@H]3c3cccc(OCCO)c3)cc2)[C@@]12C(=O)Nc1ccc(I)cc12`, the composite z-score was -0.707 with Albumin (Bos taurus); -0.0647 in assay [2]; -0.142 in [3]; 0.465 in [4]; 0.93 in assay [5]; 0.341 in [6]. Besides, the composite z-score in the assay with Sam68 (KHDRBS1) turned out to be 1.19; in assay [7], 1.19; in assay [8], 1.1; in assay [9], 1.3; in assay [10], 1.18; in assay [11] it was 0.163. Besides, the composite z-score came out at 0.496 in [12]; 1.4 in assay [13]; 1.55 in assay [14]; 1.15 in the assay on Lefty1; 0.115 in assay [16]. In addition, the composite Z-score in assay [1] is 0.629 (inactive). For the same molecule, the z-score in assay [15] is -0.93; in assay [17] it was -0.138 (inactive).

Consider `[N-]=[N+]=NCc1ccccc1C[C@]1(C(=O)NCC(O)CO)COC(c2ccc(OCCCO)cc2)=N1` (stereo not given in full), for which the composite z-score with Albumin (Bos taurus) came out at 1.03; in assay [2], 0.0566; in assay [3], 0.446; in assay [4] it was 0.8; in assay [5], 3.3; in assay [6], 1.38. In addition, the composite z-score in the assay with Sam68 (KHDRBS1) was 1.12; in assay [7] it was -1.37; in [8] it was 0.954; in [9], 1.41; in assay [10], 1.2; in assay [11], 1.98. Besides, the composite z-score in [12] is 0.0694; in [13], 0.831; in assay [14] it was -0.0586; in the assay on Lefty1, -0.683; in assay [16] it was 0.964. For the same molecule, the composite Z-score in [1] was 0.621 (inactive). In addition, the z-score in assay [15] is 1.18; in [17] it was -0.0644 (inactive).

As to `CC(C)C(O)C1C=CC2C(=O)N(C)C(=O)C2N1N1CCCCC1` (stereo not given), the composite z-score with Albumin (Bos taurus) is 0.867; in [2] it was 0.143; in assay [3], 0.0994; in [4] it was 0.773; in assay [5] it was 2.2; in assay [6] it was 0.111. The composite z-score in the assay on Sam68 (KHDRBS1) was 0.832; in assay [7], 0.117; in assay [8] it was 0.657; in [9], -0.0134; in assay [10], 1.11; in [11], 0.776. The composite z-score in assay [12] is 0.447; in [13], 0.336; in [14], 0.329; in the assay with Lefty1, -0.146; in assay [16] it was 0.763. In addition, the composite Z-score in assay [1] is 0.875 (inactive). For the same molecule, the z-score is -0.115 in [15] and -0.686 (inactive) in assay [17].

Regarding `Cc1c(NC(=O)/C(C#N)=C/C=C/c2ccccc2)c(=O)n(-c2ccccc2)n1C`, the composite z-score in the assay with Albumin (Bos taurus) is 0.566; in assay [2], 0.0859; in assay [3], 0.136; in assay [4], 0.682; in [5], 0.811; in [6], -0.195. In addition, the composite z-score in the assay with Sam68 (KHDRBS1) was -0.144; in assay [7], 0.427; in assay [8], 0.802; in assay [9], 0.378; in assay [10], 0.466; in [11], -0.358. In addition, the composite z-score in assay [12] is 0.68; in assay [13] it was 0.58; in [14], 0.366; with Lefty1 it was 0.451; in assay [16], 0.343. Also, in assay [1], the composite Z-score is 0.54 (inactive). Besides, the figures for the z-score in assay [15] and in [17] were -0.158 and -5.86 (inactive), respectively.

As for `C=CCCN(CC#C[C@H]1Oc2ccccc2S(=O)(=O)N2CCC[C@@H]12)S(=O)(=O)c1ccc(C)cc1`, the composite z-score with Albumin (Bos taurus) is 0.0985; in [2], 0.0311; in assay [3], -0.102; in assay [4], 0.208; in [5] it was 0.273; in assay [6] it was 0.758. Besides, the composite z-score was 0.215 with Sam68 (KHDRBS1); 0.607 in assay [7]; -0.464 in [8]; 0.881 in assay [9]; 0.136 in assay [10]; 0.172 in assay [11]. Further, the composite z-score in assay [12] was -0.348; in assay [13], 0.546; in assay [14], 1.22; with Lefty1, 0.317; in assay [16], -0.0231. Moreover, in assay [1], the composite Z-score is 0.671 (inactive). Further, the z-score is 0.957 in assay [15] and -0.291 (inactive) in assay [17].

Values taken from PubChem BioAssay.
